Results on 14 molecules are retold here after PubChem BioAssay.

The source made the active and inactive calls.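 How the source made its calls, unless noted: active means visual image review flags a hit and inhibition of aggregation exceeds 20%; inconclusive means visual hit but inhibition at or below 20%; inactive means no hit on visual image review.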

Assay [1] in a line: inhibitors of TNFa-induced NFkB p65 translocation, primary screen, imaging, HUVEC, MLSMR starter and 10KST1 sets (AID 438;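 active means inhibition above 20% together with a positive visual image hit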;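 further: compound added about 3h40 before a 20 min TNFalpha stimulation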;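 on inhibition: signal is the nuclear over cytoplasmic p65 intensity ratio per well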). The conditions noted are these: HUVEC TNFa-induced p65 nuclear translocation; cell count: measured here: nuclei count (cytotoxicity indicator), at 2.08 µM; inhibition: at 2 µM, stronger effect = higher value, 0% TNFa-plus-vehicle, 100% no-TNFa wells.
Assay [2] can be described thus: reduction of polyQ htt aggregates in cells – imaging, exon1htt(103Q)mCFP cells, high-content imaging, primary screen (AID 483).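 Further: compound exposure lasted 3 days before fixation.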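 On nuclei count: percent of the per-plate median nuclei count of sample wells.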 The conditions noted are these: exon1htt(103Q)mCFP cell line, aggregate imaging, at 2 µM; inhibition of aggregation: stronger effect = higher value; nuclei count: measured here: cell count, toxicity.
Assay [3] can be described thus: endothelial E-selectin expression blockers – imaging, HUVEC, immunofluorescence, MLSMR starter and 10KST1 sets, primary screen (AID 487;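 active means visually confirmed hit in the image check and inhibition above 20%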;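 on inhibition: signal is fraction of cell area covered by stained E-selectin grains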;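 on nuclei count: 100% = median nuclei count of all wells on the same plate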). As to conditions: HUVEC TNFalpha-induced E-selectin immunofluorescence imaging, at 2 µM; inhibition: stronger effect = higher value; nuclei count: measured here: cell number, toxicity.
Assay [4] concerns the target Voltage-gated potassium channel subunit beta-2 (Rattus norvegicus) (UniProt P62483). As to the kind of experiment: inhibitors of rat Kvbeta2 reductase activity – biochemical, NADPH fluorescence, primary screen (AID 622;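 active means fluorescence slope higher than the sample average by over 3 SD, cut at about -0.22 in these data, passing the limit was not always enough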;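 further: slope of raw intensity against log time taken from 70 to 1610 s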). The conditions noted are these: recombinant KvBeta, 4-cyanobenzaldehyde reduction, at 10 µM, stronger effect = higher value.
The target is the same in assay [5]. As to the kind of experiment: enhancers of rat Kvbeta2 NADPH turnover – biochemical, NADPH fluorescence, primary screen (AID 623;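 active means NADPH fluorescence slope more negative than the mean of all samples by about 3 SD, 99.7% confidence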;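 further: fluorescence intensity change per second fitted from 20 to 320 s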). The conditions noted are these: Recombinant KvBeta, NADPH fluorescence decrease slope, 10 min; at 10 µM; stronger effect = lower value.
The target in assay [6] is Alpha-2C adrenergic receptor (Homo sapiens) (UniProt P18825). As to the kind of experiment: compounds altering alpha2C-coupled GIRK flux – cell-based, HEK293 alpha2C/GIRK1/2, thallium flux, primary screen (AID 624;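 active means fluorescence slope after compound addition differing from the mean of all screened samples at 99.7% confidence, in either direction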;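 further: slope of fluorescence ratio to pre-addition baseline per second over 15 to 24 s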). The conditions noted are these: thallium flux BTC fluorescence, at 10 µM, actives lie on both sides.
Sequence of Alpha-2C adrenergic receptor (Homo sapiens) (P18825 whole entry, looked up): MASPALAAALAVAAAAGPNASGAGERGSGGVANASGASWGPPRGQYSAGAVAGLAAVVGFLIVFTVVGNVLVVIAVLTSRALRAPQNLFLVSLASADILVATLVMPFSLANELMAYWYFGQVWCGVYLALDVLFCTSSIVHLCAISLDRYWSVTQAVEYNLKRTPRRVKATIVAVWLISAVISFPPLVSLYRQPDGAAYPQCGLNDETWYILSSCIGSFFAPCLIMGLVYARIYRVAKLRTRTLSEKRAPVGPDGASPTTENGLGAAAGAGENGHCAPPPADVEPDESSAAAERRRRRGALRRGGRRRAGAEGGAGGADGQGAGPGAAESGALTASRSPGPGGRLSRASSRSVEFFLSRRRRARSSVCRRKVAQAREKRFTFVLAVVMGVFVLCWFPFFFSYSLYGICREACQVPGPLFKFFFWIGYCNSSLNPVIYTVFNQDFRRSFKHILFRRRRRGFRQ
Assay [7] in a line: blockers of RIG-like receptor reporter activation – cell-based, Sendai virus stimulus, luciferase, 10K MLSCN set, TLR/RLR signaling modifier project, primary screen (AID 602276;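 active means inhibition at or above 50% at 10 µM; inactive means inhibition below 50%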;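 further: firefly luciferase from ISG56 promoter only with Renilla not read in this screen; 0% = Sendai virus plus DMSO and 100% = medium plus DMSO without virus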). The conditions noted are these: HEK293 RL24 IRF3 luciferase reporter, at 10 µM, stronger effect = higher value. For orientation: Reporter assays use an easily measured gene product as a stand-in for the process of interest.

The nature of assay [8]: TLR3 IRF3 reporter activation blockers – cell-based, poly I:C stimulus, luciferase, 10K MLSCN set, primary screen (AID 602277;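 active means inhibition of the reporter signal at or above 50%; inactive means inhibition below 50%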). As to conditions: HEK293-TLR3 RL24 IRF3 luciferase reporter, at 10 µM, stronger effect = higher value.

Sequence of Voltage-gated potassium channel subunit beta-2 (Rattus norvegicus) (P62483 whole entry, looked up): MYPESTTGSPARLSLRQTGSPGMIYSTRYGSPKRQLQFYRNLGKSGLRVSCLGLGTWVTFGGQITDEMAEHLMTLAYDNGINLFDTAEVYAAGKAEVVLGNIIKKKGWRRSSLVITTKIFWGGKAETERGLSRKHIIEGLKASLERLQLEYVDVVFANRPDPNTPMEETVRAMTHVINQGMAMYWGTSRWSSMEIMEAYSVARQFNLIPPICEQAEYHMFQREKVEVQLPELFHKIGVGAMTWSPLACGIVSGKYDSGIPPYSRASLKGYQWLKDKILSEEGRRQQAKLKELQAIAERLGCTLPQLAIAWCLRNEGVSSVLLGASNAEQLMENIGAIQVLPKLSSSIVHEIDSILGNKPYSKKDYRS

For orientation: inhibition means the change of the read-out against control, counted positive when it falls. In the case of `COC(=O)c1ccnc(/C=N/O)c1`, in assay [1], the cell count was determined as 715. The inhibition is -2% (inactive) in assay [1], 11.2% (inactive) in assay [3], 15.5% (inactive) in assay [7] and 19.8% (inactive) in assay [8]. Further, in assay [2], the inhibition of aggregation was -19.8% (inactive). The nuclei count in assay [2] turned out to be 112%; in assay [3], 108%. Also, the fluorescence slope in assay [4] was -0.578 (inactive). In addition, the NADPH fluorescence slope in assay [5] was -2e-05 (inactive). Also, in assay [6], the slope was 0.00558 (inactive).
Turning to `CC(=O)Nc1cccc(NC(=O)CSc2nn3c(=O)c(C)nnc3s2)c1`, in assay [1], the cell count was found to be 577. The inhibition in assay [1] was 5.2% (inactive); in assay [3], -0.3% (inactive); in assay [7] it was 2.45% (inactive); in assay [8], 20.4% (inactive). Moreover, the inhibition of aggregation in assay [2] is 9.9% (inactive). Besides, the nuclei count is 97.9% in assay [2] and 95.8% in assay [3]. The fluorescence slope in assay [4] was -0.454 (inactive). In addition, the NADPH fluorescence slope in assay [5] is -5.9e-05 (inactive). Besides, the slope in assay [6] was 0.00534 (inactive).
`COc1ccc(-c2nc(CS(=O)CC(=O)N3CCCC3)c(C)o2)cc1` (centres undefined): in assay [1], the cell count was 465. The inhibition in assay [1] is 2.6% (inactive); in assay [3], -51.5% (inactive); in assay [7], 26% (inactive); in assay [8], 5.74% (inactive). Besides, the inhibition of aggregation in assay [2] was 6.1% (inactive). Besides, the nuclei count in assay [2] and in assay [3] was 100% throughout. For the same molecule, in assay [4], the fluorescence slope was -0.482 (inactive). Also, the NADPH fluorescence slope in assay [5] is -3.2e-05 (inactive). In assay [6], the slope is 0.006 (inactive).
As to `O=C(NCc1ccc2c(c1)OCO2)C1CCCN(S(=O)(=O)c2cccc3cccnc23)C1` (centres undefined), in assay [1], the cell count amounted to 741. In addition, the inhibition was -8% (inactive) in assay [1], -40.6% (inactive) in assay [3], 15.2% (inactive) in assay [7] and 40.4% (inactive) in assay [8]. Also, the inhibition of aggregation in assay [2] is 20.4% (inactive). Further, the nuclei count in assay [2] is 125%; in assay [3], 104%. For the same molecule, in assay [4], the fluorescence slope is -0.527 (inactive). Further, the NADPH fluorescence slope in assay [5] is -6.1e-05 (inactive). The slope in assay [6] was 0.00698 (inactive).
As to `CC(=O)Nc1ccc(-c2nn[nH]n2)cc1Cl`, the cell count in assay [1] came out at 630. Besides, the inhibition in assay [1] is -10.7% (inactive); in assay [3] it was 0.8% (inactive); in assay [7] it was 13.2% (inactive); in assay [8] it was 12.5% (inactive). For the same molecule, in assay [2], the inhibition of aggregation is -3% (inactive). In addition, the values for the nuclei count in assay [2] and in assay [3] were 69.9% and 97.8%, respectively. Besides, in assay [4], the fluorescence slope is -0.546 (inactive). For the same molecule, the NADPH fluorescence slope in assay [5] is -2.3e-05 (inactive). Moreover, the slope in assay [6] was 0.00431 (inactive).
With `COc1cccc(C(=O)n2cnnc2N)c1OC`, the cell count in assay [1] was 391. The inhibition was -2.4% (inactive) in assay [1], 41.5% (inactive) in assay [3], 16.3% (inactive) in assay [7] and 21.1% (inactive) in assay [8]. Besides, in assay [2], the inhibition of aggregation is 1% (inactive). The values for the nuclei count in assay [2] and in assay [3] were 109% and 102%, respectively. For the same molecule, in assay [4], the fluorescence slope was -0.382 (inactive). Further, the NADPH fluorescence slope in assay [5] is 8e-06 (inactive). Also, the slope in assay [6] was 0.00713 (inactive).
With `O=C(COC(=O)CCc1c[nH]c2ccccc12)NC1CCS(=O)(=O)C1` (centres undefined), the cell count in assay [1] is 473. Moreover, the inhibition in assay [1] was 4.7% (inactive); in assay [3], -70.8% (inactive); in assay [7] it was 4.42% (inactive); in assay [8] it was -2.03% (inactive). The inhibition of aggregation in assay [2] is -7.7% (inactive). Besides, the nuclei count turned out to be 101% in assay [2] and 113% in assay [3]. Further, in assay [4], the fluorescence slope was -0.57 (inactive). In addition, the NADPH fluorescence slope in assay [5] is -1.6e-05 (inactive). For the same molecule, the slope in assay [6] is 0.00772 (inactive).
On to `COC(=O)NCC(c1cccnc1)N1CCOCC1` (centres undefined), for which the cell count in assay [1] was found to be 605. The inhibition in assay [1] was -11% (inactive); in assay [3], -24% (inactive); in assay [7], -1.28% (inactive); in assay [8], 16.1% (inactive). For the same molecule, the inhibition of aggregation in assay [2] is 16.6% (inactive). Moreover, the nuclei count in assay [2] was found to be 97.8%; in assay [3], 105%. Moreover, the fluorescence slope in assay [4] was -0.589 (inactive). Also, in assay [5], the NADPH fluorescence slope was -3.5e-05 (inactive). Also, in assay [6], the slope is 0.0059 (inactive).
Turning to `Cc1cc(/C=N/n2cnnc2)c(C)n1-c1cccc(Cl)c1`, in assay [1], the cell count came out at 567. The inhibition was 4.7% (inactive) in assay [1], 40.1% (inactive) in assay [3], 13.2% (inactive) in assay [7] and 21.5% (inactive) in assay [8]. Also, in assay [2], the inhibition of aggregation was 31% (inactive). Also, the nuclei count in assay [2] came to 32.1%; in assay [3], 46%. Moreover, the fluorescence slope in assay [4] was -0.364 (inactive). For the same molecule, in assay [5], the NADPH fluorescence slope is -3.8e-05 (inactive). For the same molecule, the slope in assay [6] is 0.00449 (inactive).
Regarding `COc1ccc(OC)c(S(=O)(=O)Nc2ccc(O)c3ccccc23)c1`, the cell count in assay [1] was determined as 382. The inhibition in assay [1] is -10.1% (inactive); in assay [3], -13.9% (inactive); in assay [7], 14.9% (inactive); in assay [8], 53.2% (active). In addition, in assay [2], the inhibition of aggregation was -0.8% (inactive). For the same molecule, the nuclei count in assay [2] came to 93%; in assay [3], 114%. In addition, the fluorescence slope in assay [4] is -0.416 (inactive). In addition, the NADPH fluorescence slope in assay [5] is -6.5e-05 (inactive). For the same molecule, in assay [6], the slope was 0.00306 (inactive).
For `O=C(Cn1cnc2c(cnn2-c2ccc(F)cc2)c1=O)N1CCN(c2ccccc2)CC1`, in assay [1], the cell count was 341. The inhibition in assay [1] is -6% (inactive); in assay [3], -79.8% (inactive); in assay [7], 4.22% (inactive); in assay [8] it was 8.47% (inactive). Moreover, the inhibition of aggregation in assay [2] was -0.4% (inactive). The values for the nuclei count in assay [2] and in assay [3] were 90.7% and 108%, respectively. In addition, the fluorescence slope in assay [4] is -0.506 (inactive). Also, the NADPH fluorescence slope in assay [5] is -2.6e-06 (inactive). Also, the slope in assay [6] was 0.00638 (inactive).
On to `Cc1ccc(OCc2nnc(SCC(=O)Nc3ccc4c(c3)OCO4)n2C)cc1`, for which the cell count in assay [1] amounted to 325. Also, the inhibition is -6.5% (inactive) in assay [1], -59.2% (inactive) in assay [3], 17.9% (inactive) in assay [7] and 12.7% (inactive) in assay [8]. Further, the inhibition of aggregation in assay [2] was 7.6% (inactive). The nuclei count in assay [2] amounted to 77.3%; in assay [3], 103%. Also, in assay [4], the fluorescence slope is -0.409 (inactive). Also, the NADPH fluorescence slope in assay [5] is -5.7e-05 (inactive). Besides, the slope in assay [6] was 0.00504 (inactive).
In the case of `COCCN(CC(=O)Nc1ccccc1C)S(=O)(=O)c1ccc(S(=O)(=O)N2CCCC2)cc1`, in assay [1], the cell count was found to be 404. In addition, the inhibition was -9.5% (inactive) in assay [1], -18.2% (inactive) in assay [3], 7.63% (inactive) in assay [7] and 13.5% (inactive) in assay [8]. The inhibition of aggregation in assay [2] was -6.7% (inactive). Further, the nuclei count was determined as 103% in assay [2] and 69.8% in assay [3]. The fluorescence slope in assay [4] is -0.416 (inactive). In assay [5], the NADPH fluorescence slope is -7.2e-05 (inactive). For the same molecule, the slope in assay [6] was 0.0043 (inactive).
As for `COCCn1cc(C(=O)c2ccccc2OCC(=O)Nc2cc(C)on2)cc(C#N)c1=O`, the cell count in assay [1] came to 455. Besides, the inhibition in assay [1] was 5.8% (inactive); in assay [3], -7% (inactive); in assay [7], 9.82% (inactive); in assay [8], 15.9% (inactive). Also, in assay [2], the inhibition of aggregation is -23.9% (inactive). The nuclei count in assay [2] was 77.9%; in assay [3] it was 97.9%. In assay [4], the fluorescence slope was -0.368 (inactive). For the same molecule, in assay [5], the NADPH fluorescence slope is 6.2e-06 (inactive). Further, the slope in assay [6] is 0.00464 (inactive).
